Measured values: PubChem BioAssay (Tox21)
Inconclusive results are not listed. Where a call stands in place of a potency, no number is given. Active and inactive are the calls of the source. Unless noted, calls come from the whole dose curve; as a rule, active = well fitted curve in the direction sought with a large enough effect in the repeat runs; inconclusive = weak or mixed curves; inactive = no such curve, though single readings can be large; an effect the other way counts as inactive or inconclusive.

Columns and labels:
[1] = qHTS assay to identify aromatase inhibitors - cell viability counter screen (AID 743084); settings: MCF-7 aro ERE viability, CellTiter-Fluor, 24 h; series mostly up to 70.3 µM;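 note: cells stimulated with testosterone during compound exposure; nearly all actives have a fitted effect of over 55% in size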
[2] = target: Aryl hydrocarbon receptor (Homo sapiens) (UniProt P35869); assay: qHTS assay to identify small molecule that activate the aryl hydrocarbon receptor (AhR) signaling pathway (AID 743085); settings: HepG2 AhR-luc (HG2L7.5c1), luciferase, 24 h; series mostly up to 70.3 µM; note: nearly all actives have a fitted effect of over 15% in size; note: potency is the fitted concentration of half-maximal effect;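 for activation: HG2L7.5c1 human HepG2 liver cells with stably integrated DRE-driven firefly reporter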
Sequence of Aryl hydrocarbon receptor (Homo sapiens) (P35869 whole entry, looked up): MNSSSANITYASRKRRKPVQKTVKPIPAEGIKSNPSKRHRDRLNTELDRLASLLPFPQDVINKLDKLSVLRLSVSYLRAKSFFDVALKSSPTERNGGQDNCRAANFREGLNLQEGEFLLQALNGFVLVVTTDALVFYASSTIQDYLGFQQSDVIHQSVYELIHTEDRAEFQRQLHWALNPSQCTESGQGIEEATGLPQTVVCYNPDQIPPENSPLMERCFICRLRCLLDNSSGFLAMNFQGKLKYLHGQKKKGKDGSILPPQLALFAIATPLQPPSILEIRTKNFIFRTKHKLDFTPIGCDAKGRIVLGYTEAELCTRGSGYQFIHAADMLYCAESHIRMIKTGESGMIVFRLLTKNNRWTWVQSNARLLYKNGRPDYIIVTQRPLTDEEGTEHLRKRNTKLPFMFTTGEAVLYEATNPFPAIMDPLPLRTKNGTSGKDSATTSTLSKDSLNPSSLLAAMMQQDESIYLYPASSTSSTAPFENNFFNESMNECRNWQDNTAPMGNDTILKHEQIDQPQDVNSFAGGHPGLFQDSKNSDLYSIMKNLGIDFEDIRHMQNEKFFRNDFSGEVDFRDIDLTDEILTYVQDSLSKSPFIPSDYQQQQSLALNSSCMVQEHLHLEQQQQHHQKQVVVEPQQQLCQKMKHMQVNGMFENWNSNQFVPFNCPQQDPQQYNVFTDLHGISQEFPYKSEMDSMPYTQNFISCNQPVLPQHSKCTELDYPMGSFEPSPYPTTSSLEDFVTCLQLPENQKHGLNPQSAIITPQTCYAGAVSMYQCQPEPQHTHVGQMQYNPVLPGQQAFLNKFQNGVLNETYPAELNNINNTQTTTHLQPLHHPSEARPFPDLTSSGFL
Procedure, shortened: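 Luminescence (ONE-Glo) from a dioxin-responsive-element luciferase reporter in HG2L7.5c1 HepG2 cells after 24 hr compound exposure at 37C; viability measured by CellTiter-Fluor fluorescence beforehand.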

[3] = qHTS assay to identify small molecule that activate the aryl hydrocarbon receptor (AhR) signaling pathway - cell viability counter screen (AID 743086); settings: HepG2-AhR-luc viability, CellTiter-Fluor, 24 h; series mostly up to 70.3 µM;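 note: HepG2 liver cells carrying the AhR DRE luciferase reporter; nearly all actives have a fitted effect of over 45% in size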
Procedure, shortened: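 HepG2-AhR-luc (HG2L7.5c1) cells, 4000/well, were preincubated 5 h at 37C, exposed to compound in qHTS format for 24 hr at 37C, then given CellTiter-Fluor for 30 min; viability was read as fluorescence in the reporter wells.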

[4] = target: Peroxisome proliferator-activated receptor gamma (Homo sapiens) (UniProt P37231); assay: qHTS assay to identify small molecule agonists of the peroxisome proliferator-activated receptor gamma (PPARg) signaling pathway (AID 743094; active = well fitted activation curve with a large enough effect in the signal ratio in the repeat runs, not every such curve was filed as active; the % refers to the signal ratio); settings: HEK293H PPARg-UAS-bla, beta-lactamase FRET ratio, 17 h; series mostly up to 57 µM
Sequence of Peroxisome proliferator-activated receptor gamma (Homo sapiens) (P37231 whole entry, looked up): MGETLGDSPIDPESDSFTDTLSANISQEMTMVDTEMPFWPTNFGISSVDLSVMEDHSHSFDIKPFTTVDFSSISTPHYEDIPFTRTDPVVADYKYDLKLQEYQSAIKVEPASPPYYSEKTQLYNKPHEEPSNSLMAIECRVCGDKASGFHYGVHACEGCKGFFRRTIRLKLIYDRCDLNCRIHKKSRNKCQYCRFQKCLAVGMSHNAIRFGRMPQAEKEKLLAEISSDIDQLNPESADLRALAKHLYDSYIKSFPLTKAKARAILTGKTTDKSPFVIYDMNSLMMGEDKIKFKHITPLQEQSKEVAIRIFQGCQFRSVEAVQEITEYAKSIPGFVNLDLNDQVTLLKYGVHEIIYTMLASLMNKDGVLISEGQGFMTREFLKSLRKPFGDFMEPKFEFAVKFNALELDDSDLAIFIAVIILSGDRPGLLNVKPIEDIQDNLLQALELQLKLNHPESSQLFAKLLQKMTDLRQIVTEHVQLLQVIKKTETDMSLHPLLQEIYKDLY
Procedure, shortened: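 Compounds dissolved in DMSO were added to PPARg UAS-bla HEK293H cells for 17 h at 37C, and reporter expression was quantified by fluorescence intensity after 1 h with LiveBLAzer B/G FRET substrate.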

[5] = target: Peroxisome proliferator-activated receptor gamma (Homo sapiens) (UniProt P37231); assay: qHTS assay to identify small molecule antagonists of the peroxisome proliferator-activated receptor gamma (PPARg) signaling pathway (AID 743191; calls by dose curve; note: nearly all actives have a fitted effect of over 30% in size); settings: HEK293H PPARg-UAS-bla, beta-lactamase ratio, antagonist, 17 h; series mostly up to 62.6 µM
Procedure, shortened: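 GeneBLAzer PPARg UAS-bla HEK293H cells carrying a UAS-driven beta-lactamase reporter were plated at 3000 cells/well, preincubated 5 h at 37C, then given compound for 17 h at 37C; LiveBLAzer B/G FRET substrate was read after 1 h at room temperature.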

[6] = qHTS assay for small molecule agonists of the antioxidant response element (ARE) signaling pathway (AID 743202; active = well fitted activation curve with a large enough effect in the signal ratio in the repeat runs, not every such curve was filed as active; the % refers to the signal ratio; note: potency is the fitted concentration of half-maximal effect); settings: HepG2 ARE-bla reporter, beta-lactamase FRET, 16 h; series mostly up to 73.3 µM
Procedure, shortened: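 Compounds delivered in DMSO to ARE-bla HepG2 cells (2,000 cells/well, pre-incubated 5 h) and left 16 h at 37 C. LiveBLAzer B/G FRET substrate then added for 2 h at RT before fluorescence reading.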

[7] = qHTS assay for small molecule agonists of the antioxidant response element (ARE) signaling pathway - cell viability counter screen (AID 743203; calls by dose curve; note: nearly all actives have a fitted effect of over 55% in size); settings: ARE-bla HepG2 viability, CellTiter-Glo luminescence, 16 h; series mostly up to 73.3 µM
Procedure, shortened: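 Following 16 hrs of compound treatment at 37C, HepG2 cells with an ARE-controlled beta-lactamase gene were lysed with CellTiter-Glo. Luminescence was read after 30 min at room temperature.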

[8] = qHTS assay for small molecule activators of the heat shock response signaling pathway - cell viability counter screen (AID 743209); settings: HSE-bla HeLa viability, CellTiter-Glo luminescence, 5 h; series mostly up to 62.6 µM; note: nearly all actives have a fitted effect of over 50% in size
Procedure, shortened: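 Readout: CellTiter-Glo luminescence, 30 min at room temperature. System: HSE-bla HeLa cells, 1500/well, plated overnight. Treatment: compounds in DMSO, 5 h at 37 C.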

[9] = qHTS assay for small molecule activators of the heat shock response signaling pathway (AID 743210; active = well fitted activation curve with a large enough effect in the signal ratio in the repeat runs, with a control signal flat, not every such curve was filed as active; the % refers to the signal ratio;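 note: HeLa cells with beta-lactamase reporter driven by heat shock elements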); settings: HeLa HSE-bla reporter, beta-lactamase ratio, 5 h; series mostly up to 62.6 µM
Procedure, shortened: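 Reporter gene assay: HeLa cells stably bearing an HSE-bla construct, compound treatment 5 h at 37 C, LiveBLAzer substrate 2.5 h at RT, fluorescence intensity.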

[10] = qHTS assay to identify small molecule agonists of the peroxisome proliferator-activated receptor delta (PPARd) signaling pathway - cell viability counter screen (AID 743211); settings: PPARd-bla HEK293H viability, CellTiter-Glo luminescence, 17 h; series mostly up to 62.6 µM; note: nearly all actives have a fitted effect of over 55% in size
Procedure, shortened: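 Viability was measured as CellTiter-Glo luminescence (30 min, room temperature) in the same wells as the beta-lactamase readout. GeneBLAzer PPARd UAS-bla HEK293H cells received compound after 5 h plating and were incubated 17 h at 37 C.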

[11] = target: Peroxisome proliferator-activated receptor delta (Homo sapiens) (UniProt Q03181); assay: qHTS assay to identify small molecule agonists of the peroxisome proliferator-activated receptor delta (PPARd) signaling pathway (AID 743212; calls by dose curve); settings: HEK293H PPARd-UAS-bla, beta-lactamase FRET ratio, 17 h; series mostly up to 62.6 µM
Sequence of Peroxisome proliferator-activated receptor delta (Homo sapiens) (Q03181 whole entry, looked up): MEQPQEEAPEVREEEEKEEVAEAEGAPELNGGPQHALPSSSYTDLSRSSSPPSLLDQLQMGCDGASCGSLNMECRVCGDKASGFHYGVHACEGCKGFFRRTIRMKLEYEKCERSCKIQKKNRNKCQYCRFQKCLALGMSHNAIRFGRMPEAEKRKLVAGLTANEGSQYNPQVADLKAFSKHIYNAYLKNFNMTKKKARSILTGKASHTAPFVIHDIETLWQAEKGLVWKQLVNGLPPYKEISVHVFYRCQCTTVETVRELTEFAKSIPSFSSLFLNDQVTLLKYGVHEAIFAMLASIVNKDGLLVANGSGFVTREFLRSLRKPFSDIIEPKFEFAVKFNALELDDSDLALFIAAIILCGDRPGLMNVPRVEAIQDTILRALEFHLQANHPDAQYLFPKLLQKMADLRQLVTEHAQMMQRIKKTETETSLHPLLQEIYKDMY
Procedure, shortened: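 A PPARd-bla HEK293H line with beta-lactamase under an Upstream Activator Sequence is treated with compounds at 37 C. Substrate loading for 2 h at room temperature precedes the fluorescence measurement.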

[12] = qHTS assay to identify small molecule antagonists of the peroxisome proliferator-activated receptor delta (PPARd) signaling pathway - cell viability counter screen (AID 743213); settings: PPARd-bla HEK293H viability, CellTiter-Glo luminescence, 17 h; series mostly up to 62 µM; note: nearly all actives have a fitted effect of over 50% in size
Procedure, shortened: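 Luminescence from CellTiter-Glo, added after the bla read and incubated 30 min at room temperature, gives viability of HEK293H PPARd-bla cells exposed to compounds for 17 h at 37 C with 300 nM L165041.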

[13] = target: Bile acid receptor (Homo sapiens) (UniProt Q96RI1); assay: qHTS assay to identify small molecule antagonists of the farnesoid-X-receptor (FXR) signaling pathway (AID 743217; active = well fitted inhibition curve with a large enough effect in the signal ratio in the repeat runs, not every such curve was filed as active; the % refers to the signal ratio); settings: HEK293T FXR-UAS-bla, beta-lactamase ratio, CDCA-stimulated, 16 h; series mostly up to 62.6 µM
Sequence of Bile acid receptor (Homo sapiens) (Q96RI1 whole entry, looked up): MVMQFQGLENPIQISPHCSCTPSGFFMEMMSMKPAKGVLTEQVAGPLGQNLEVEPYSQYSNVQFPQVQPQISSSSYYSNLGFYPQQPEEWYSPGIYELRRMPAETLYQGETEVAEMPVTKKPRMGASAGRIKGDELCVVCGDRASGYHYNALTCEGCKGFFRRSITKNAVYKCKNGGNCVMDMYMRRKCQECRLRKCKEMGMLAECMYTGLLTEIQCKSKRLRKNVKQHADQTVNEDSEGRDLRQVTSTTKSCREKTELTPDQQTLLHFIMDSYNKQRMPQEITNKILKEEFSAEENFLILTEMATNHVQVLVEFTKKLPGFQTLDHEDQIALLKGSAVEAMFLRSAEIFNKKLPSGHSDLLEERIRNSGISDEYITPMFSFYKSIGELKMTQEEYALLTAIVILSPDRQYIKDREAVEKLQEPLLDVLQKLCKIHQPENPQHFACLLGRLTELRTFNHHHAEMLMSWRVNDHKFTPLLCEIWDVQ
Procedure, shortened: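 GeneBLAzer FXR-UAS-bla HEK 293T, CDCA-stimulated (50 uM final). Compound treatment 16 h, 37 °C. Detection: beta-lactamase cleavage of B/G FRET substrate, fluorescence.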

[14] = qHTS assay to identify small molecule agonists of the farnesoid-X-receptor (FXR) signaling pathway - cell viability counter screen (AID 743218); settings: FXR-bla HEK293T viability, CellTiter-Glo luminescence, 16 h; series mostly up to 62.6 µM; note: nearly all actives have a fitted effect of over 45% in size
Procedure, shortened: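 Parallel cytotoxicity test: compound-treated (16 h, 37 C) HEK 293T FXR-bla reporter cells were lysed with CellTiter-Glo and luminescence recorded.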

[15] = target: Bile acid receptor (Homo sapiens) (UniProt Q96RI1); assay: qHTS assay to identify small molecule agonists of the farnesoid-X-receptor (FXR) signaling pathway (AID 743220; active = well fitted activation curve with a large enough effect in the signal ratio in the repeat runs, not every such curve was filed as active; the % refers to the signal ratio); settings: HEK293T FXR-UAS-bla, beta-lactamase FRET ratio, 16 h; series mostly up to 62.6 µM
Procedure, shortened: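 Beta-lactamase reporter under UAS control in GeneBLAzer FXR HEK 293T cells (5000/well) measured with LiveBLAzer FRET substrate after 2 h at room temperature. Compound exposure lasted 16 h at 37C.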

[16] = qHTS assay to identify small molecule antagonists of the farnesoid-X-receptor (FXR) signaling pathway - cell viability counter screen (AID 743221; active = well fitted cell-killing curve with a large enough effect in the repeat runs, not every such curve was filed as active; note: nearly all actives have a fitted effect of over 50% in size); settings: FXR-bla HEK293T viability, CellTiter-Glo luminescence, 16 h; series mostly up to 62.6 µM
Procedure, shortened: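 Cytotoxicity counter screen run in the FXR-bla reporter wells: HEK 293T cells exposed to compound with 50 uM (final) chenodeoxycholic acid for 16 h, 37 C, then viability measured by CellTiter-Glo luminescence after 30 min, room temperature.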

[17] = target: Vitamin D3 receptor (Homo sapiens) (UniProt P11473); assay: qHTS assay to identify small molecule agonists of the vitamin D receptor (VDR) signaling pathway (AID 743222; calls by dose curve); settings: HEK293T VDR-UAS-bla, beta-lactamase FRET ratio, 16 h; series mostly up to 63.5 µM
Sequence of Vitamin D3 receptor (Homo sapiens) (P11473 whole entry, looked up): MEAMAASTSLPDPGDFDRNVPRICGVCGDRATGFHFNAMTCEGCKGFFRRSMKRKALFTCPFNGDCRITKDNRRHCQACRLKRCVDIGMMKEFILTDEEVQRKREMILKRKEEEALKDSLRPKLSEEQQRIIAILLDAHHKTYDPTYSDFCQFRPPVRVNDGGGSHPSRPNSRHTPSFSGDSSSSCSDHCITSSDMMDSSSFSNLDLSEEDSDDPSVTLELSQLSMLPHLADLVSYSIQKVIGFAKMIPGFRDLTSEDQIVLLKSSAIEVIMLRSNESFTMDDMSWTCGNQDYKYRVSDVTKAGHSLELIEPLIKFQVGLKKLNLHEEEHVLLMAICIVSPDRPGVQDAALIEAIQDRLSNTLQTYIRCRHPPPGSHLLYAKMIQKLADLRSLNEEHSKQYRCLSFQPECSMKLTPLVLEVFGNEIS
Procedure, shortened: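 In VDR-bla cells, compound-induced beta-lactamase expression is quantified by FRET substrate fluorescence. Treatment lasts 16 h at 37C; substrate develops 2 h at room temperature.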

[18] = target: Vitamin D3 receptor (Homo sapiens) (UniProt P11473); assay: qHTS assay to identify small molecule antagonists of the vitamin D receptor (VDR) signaling pathway (AID 743223; active = well fitted inhibition curve with a large enough effect in the signal ratio in the repeat runs, not every such curve was filed as active; the % refers to the signal ratio); settings: VDR-UAS-bla HEK293T, beta-lactamase FRET ratio, 16 h; series mostly up to 61 µM
Procedure, shortened: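 Antagonist mode: compound added to VDR-bla cells alongside agonist 1alpha,25-dihydroxyvitamin D3 (3 nM final), incubation 16 h at 37C. Read-out is LiveBLAzer FRET fluorescence, 2 h at room temperature.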

[19] = qHTS assay to identify small molecule antagonists of the peroxisome proliferator-activated receptor gamma (PPARg) signaling pathway - cell viability counter screen (AID 743194); settings: PPARg-bla HEK293H viability, CellTiter-Glo luminescence, 17 h, co-treated with 50 nM rosiglitazone; series mostly up to 62.6 µM; note: nearly all actives have a fitted effect of over 55% in size
Procedure, shortened: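 PPARg-UAS-bla HEK293H cells were plated, rested 5 h at 37 C, then treated with compounds plus rosiglitazone (50 nM final) for 17 h at 37 C; viability was then read by CellTiter-Glo luminescence after 30 min at room temperature.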

[20] = target: Peroxisome proliferator-activated receptor delta (Homo sapiens) (UniProt Q03181); assay: qHTS assay to identify small molecule antagonists of the peroxisome proliferator-activated receptor delta (PPARd) signaling pathway (AID 743215; active = well fitted inhibition curve with a large enough effect in the signal ratio in the repeat runs, not every such curve was filed as active; the % refers to the signal ratio;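 note: cells stimulated with agonist L165041 at 300 nM final during compound exposure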); settings: HEK293H PPARd-UAS-bla, beta-lactamase FRET ratio, antagonist, 17 h; series mostly up to 62 µM
Procedure, shortened: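 HEK293H UAS-bla, PPARd; agonist L165041 300 nM final with cpd in DMSO; 37 C 17 h; FRET substrate, RT 2 h; fluorescence intensity.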

Row | SMILES | Potency [1] | Potency [2] | Potency [3] | Potency [4] | outcome [5] | Potency [6] | outcome [7] | Potency [8] | outcome [9] | outcome [10] | outcome [11] | outcome [12] | outcome [13] | outcome [14] | outcome [15] | outcome [16] | outcome [17] | outcome [18] | outcome [19] | outcome [20]
1 | CC(O)CC(C)O (centres undefined) | inactive | inactive | inactive | inactive | inactive | inactive | inactive | inactive | inactive | inactive | inactive | inactive | inactive | inactive | inactive | inactive | inactive | inactive |  | 
2 | C[C@]12CCC(=O)C=C1CC[C@H]1[C@@H]3CC[C@](O)(C(=O)CO)[C@@]3(C)C[C@H](O)[C@@]12F | inactive | inactive | inactive | inactive |  | inactive | inactive | inactive | inactive | inactive | inactive | inactive | inactive |  | inactive | inactive | inactive | inactive | inactive | inactive
3 | CC(C)OC(=O)OCOP(=O)(CO[C@H](C)Cn1cnc2c(N)ncnc21)OCOC(=O)OC(C)C | inactive | inactive | inactive | inactive | inactive | 11.9 µM (active) | inactive | inactive | inactive | inactive | inactive | inactive |  | inactive |  | inactive | inactive | inactive |  | inactive
4 | O=C(CN1CCNCC1)NC1CCCCC1 | inactive | inactive | inactive | inactive | inactive | inactive | inactive | inactive | inactive | inactive | inactive | inactive |  | inactive |  | inactive |  |  |  | 
5 | CCO | inactive | inactive | inactive | inactive | inactive | inactive | inactive | inactive | inactive | inactive | inactive |  | inactive | inactive |  | inactive | inactive | inactive |  | 
6 | ONc1ccccc1 | inactive | 60.5 µM (active) | inactive | inactive | inactive |  | inactive | inactive |  | inactive |  | inactive |  | inactive |  | inactive | inactive |  |  | inactive
7 | O=C(O)CNC(=O)CNC(=O)CNC(=O)CSC(=O)c1ccccc1 | inactive | inactive | inactive | inactive | inactive | inactive | inactive | inactive |  | inactive |  | inactive |  | inactive |  | inactive | inactive | inactive |  | 
8 | OCC1CCC(CO)CC1 (centres undefined) | inactive | inactive | inactive | inactive |  | inactive | inactive | inactive | inactive | inactive | inactive | inactive | inactive |  | inactive | inactive | inactive | inactive | inactive | inactive
9 | CCCCCCCCCOC(=O)c1ccccc1C(=O)OCCCCCCCCC | inactive | inactive | inactive | inactive |  | inactive | inactive | inactive | inactive | inactive | inactive | inactive | inactive |  | inactive | inactive | inactive |  | inactive | inactive
10 | CC(=O)Nc1ccc(OC(=O)c2ccccc2OC(C)=O)cc1 | inactive | inactive | inactive | inactive | inactive |  | inactive | inactive | inactive | inactive | inactive | inactive |  | inactive |  | inactive | inactive | inactive |  | inactive
11 | C=CCN1C[C@H](C(=O)N(CCCN(C)C)C(=O)NCC)C[C@@H]2c3cccc4[nH]cc(c34)C[C@H]21 | inactive | inactive | inactive | inactive | inactive | inactive | inactive | inactive | inactive |  | inactive |  |  | inactive |  | inactive | inactive | inactive |  | inactive
12 | c1ccc2cnccc2c1 | inactive | inactive | inactive | inactive | inactive |  | inactive | inactive | inactive | inactive |  | inactive |  | inactive |  | inactive | inactive |  |  | 
13 | COC(=O)c1cc(Cl)cc(Cl)c1 | inactive | inactive | inactive | inactive | inactive | inactive | inactive | inactive | inactive | inactive |  | inactive |  |  |  | inactive | inactive | inactive |  | inactive
14 | CCCCCCCCCCOC(C)=O | inactive | inactive | inactive | inactive | inactive |  | inactive | inactive | inactive | inactive | inactive | inactive |  | inactive |  | inactive |  | inactive |  | 
15 | Cc1c(NC(=O)c2cccnc2)c(=O)n(-c2ccccc2)n1C | inactive | inactive | inactive | inactive | inactive | inactive | inactive | inactive | inactive | inactive |  | inactive | inactive |  | inactive | inactive | inactive |  |  | 
16 | Cc1ncc([N+](=O)[O-])n1CC(C)O (centres undefined) | inactive | inactive | inactive | inactive | inactive | inactive | inactive | inactive | inactive | inactive | inactive | inactive |  | inactive |  | inactive | inactive |  |  | inactive
